This is an account of results in PubChem BioAssay.

“And” between values parts separate entries of the source, which are not always exact repeats. Equal values may be shown once. The source made the active and inactive calls. Rule as the data show it: active = parasite load remaining mostly below about 12% (no sharp cut-off); inactive = mostly above about 10%.

The test is described as follows: liver-stage malaria parasite growth inhibition, primary screen, cell-based, HepG2, luciferase luminescence, HepG2 viability (AID 624349).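 Also: 100% = mean of DMSO negative control wells on the same plate.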 The settings on record: P. berghei liver stage in HepG2, luciferase luminescence, concentration not given here; parasite load remaining: stronger effect = lower value; viability: measured here: HepG2 viability without parasites.
Take `c1ccc2c(c1)CCCc1cc(NCCN3CCOCC3)nnc1-2`: the parasite load remaining is 74.6% (inactive) and 80.6% (inactive); the viability (commonly a read-out of living cells in per cent, often relative to untreated cells) was 105% and 79%.
For `COC(=O)C1=CO[C@@H](C)[C@H]2CN3CCc4c([nH]c5ccccc45)[C@@H]3C[C@H]12`, the viability is 97.4% and 74.1%; the parasite load remaining is 108% (inactive) and 62.6% (inactive).
Consider `Cc1n[nH]c(=O)[nH]c1=O`, for which the parasite load remaining is 54.2% (inactive) and 83.7% (inactive); the viability was 111% and 75.4%.
As for `O[C@@H]1[C@@H](O)C=C2CCN3Cc4cc5c(cc4[C@H]1C23)OCO5` (some centres not stated), the parasite load remaining is -0.065% (active) and the viability came to 101%.
For the compound `COC(=O)[C@H]1[C@H]2C[C@@H]3c4[nH]c5cc(OC)ccc5c4CCN3C[C@H]2C[C@@H](OC(=O)/C=C/c2cc(OC)c(OC)c(OC)c2)[C@@H]1OC`, the viability is 94.2% and 77.7%; the parasite load remaining was 26.9% (inactive) and 41.8% (inactive).
Regarding `C[C@H](CCC(=O)NCC(=O)O)[C@H]1CC[C@H]2[C@@H]3[C@H](O)C[C@@H]4C[C@H](O)CC[C@]4(C)[C@H]3C[C@H](O)[C@]12C`, the viability is 103% and 76.4%; the parasite load remaining was 142% (inactive) and 80.1% (inactive).
For `COc1c(O[C@@H]2O[C@H](CO)[C@@H](O)[C@H](O)[C@H]2O)cc2c(c1OC)-c1ccc(SC)c(=O)cc1C(NC(C)=O)CC2` (some centres not stated), the parasite load remaining is 68.6% (inactive) and 75.2% (inactive); the viability is 120% and 78%.
In the case of `CO[C@@H]1[C@@H](OC(N)=O)[C@@H](O)C(Oc2ccc3c(O)c(NC(=O)c4ccc(O)c(CC=C(C)C)c4)c(=O)oc3c2C)OC1(C)C` (some centres not stated), the parasite load remaining is 78.5% (inactive) and the viability was 90.9%.
Consider `COc1ccc2c(OC)c3ccoc3nc2c1OC`, for which the viability was 95.8% and the parasite load remaining is 157% (inactive).
As to `C[N+]1(C)C[C@@H](O)C[C@H]1C(=O)[O-]`, the viability was found to be 106% and the parasite load remaining was 117% (inactive).
Consider `COc1c(O)cc2c(c1O)C1OC(CO)C(O)C(O)C1OC2=O` (configuration not stated), for which the viability was found to be 106% and the parasite load remaining was 89.5% (inactive).
